Screening data from PubChem BioAssay.
RGS8-Gao: regulators of human RGS8-Galphao interaction. AID 1423. response (percent of control binding), % at 10 µM. multiplexed bead flow cytometry, RGS8-Galphao binding; actives lie on both sides. 220,000 compounds, 0.34% hits; in the data active = response below about 60% or above about 140%; inactive = in between;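 note: Galphao activated as the GDP aluminium fluoride complex binding bead-coupled RGS8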
Target sequence (P09471 whole entry, looked up): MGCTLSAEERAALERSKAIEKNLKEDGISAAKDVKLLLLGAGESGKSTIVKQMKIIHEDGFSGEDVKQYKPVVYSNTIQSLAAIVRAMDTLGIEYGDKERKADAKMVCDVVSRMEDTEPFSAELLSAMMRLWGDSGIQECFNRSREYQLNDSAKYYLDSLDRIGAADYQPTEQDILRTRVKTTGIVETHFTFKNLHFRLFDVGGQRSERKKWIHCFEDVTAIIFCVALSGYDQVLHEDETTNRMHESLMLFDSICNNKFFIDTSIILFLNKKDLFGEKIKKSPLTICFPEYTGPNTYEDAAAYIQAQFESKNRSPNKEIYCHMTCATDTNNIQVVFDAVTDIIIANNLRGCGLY
RGS4-Gao reg: human RGS4-Galphao interaction regulation; P09471; Multiplexed bead flow cytometry, RGS4-Galphao binding; actives lie on both sides; binding response (% of control), % at 10 µM; 220,000 compounds, 0.33% hits; in the data active = binding response below about 49% or above about 150%; inactive = in between;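 note: fluorescent Galphao activated with aluminum fluoride binding bead-coupled RGS4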
GSH bead fluor: compound fluoresces at 488/530 nm on GSH beads. GSH beads flow cytometry, compound fluorescence 488/530 nm; active compounds read high. fluorescence (KMESF) at 10 µM. 190,000 compounds, 0.25% hits. AID 1776; in the data active = fluorescence above about 89;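 note: glutathione beads carrying GST-tagged Bcl family fusion proteins plus one bare bead set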
Avidin fluor: compound fluoresces at 488/530 nm on avidin beads; compound fluorescence 488/530 nm, flow cytometry; active compounds read high; fluorescence (KMESF) at 10 µM; 220,000 compounds, 0.38% hits; in the data active = fluorescence above about 47
RGS7-Gao reg: regulators of human RGS7-Galphao interaction | Multiplexed bead flow cytometry, RGS7-Galphao binding; actives lie on both sides | 220,000 compounds, 0.35% hits | binding response (% of control), % at 10 µM; in the data active = binding response below about 49% or above about 150%;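 note: fluorescent Galphao held in activated GDP-AlF4 state binding bead-coupled RGS7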
RGS16-Gao: RGS16-Galphao interaction regulator (human) | O15492+P09471 | bead-based flow cytometry RGS16-Galphao binding, fluorescence; actives lie on both sides | binding response (% of control), % at 10 µM | 220,000 compounds, 0.38% hits;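 note: Galphao activated by GDP with aluminum fluoride before binding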
RGS4-Gao HTS: modulates binding between human RGS4 and Galphao; shares compounds with RGS16-Gao; AID 1504; 1,600 compounds, 99% hits; multiplexed bead flow cytometry, RGS–Galpha-o binding; RGS4–Galpha-o binding response, % at 10 µM;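 note: fluorescently labeled Galpha-o bound to GDP with aluminium fluoride binding biotinylated RGS beads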
Biotin-avidin: biotin-avidin bead binding disruption counter-screen; shares compounds with RGS16-Gao; streptavidin beads, fluorescein-biotin binding, flow cytometry; inhibition, % at 10 µM; 1,700 tested, under 10 active; AID 1783;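 active = inhibition above 50%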;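 note: median green fluorescence of gated singlet beads compared with DMSO control wells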
RGS8-Gao single: confirmation of regulators of human RGS8-Galphao interaction. shares compounds with RGS16-Gao. bead-based flow cytometry RGS8-Galphao binding, fluorescence; actives lie on both sides. binding response (% of control), % at 10 µM. 1,700 compounds, 3% hits. AID 1836; in the data active = binding response below about 72% or above about 130%; inactive = in between;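 note: Galphao activated as GDP AlF4 complex before binding bead RGS8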
RGS7-Gao single: confirmation of regulators of human RGS7-Galphao interaction. AID 1837. response (percent of control binding), % at 10 µM. 1,700 compounds, 7.8% hits. shares compounds with RGS16-Gao. bead-based flow cytometry RGS7-Galphao binding; actives lie on both sides; in the data active = response below about 75% or above about 130%; inactive = in between;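 note: fluorescent Galphao activated with GDP and aluminum fluoride binding bead-coupled RGS7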
RGS16-Gao conf: confirmation of regulators of human RGS16-Galphao interaction; shares compounds with RGS16-Gao; bead-based flow cytometry, RGS16-Galphao binding; actives lie on both sides; response (% of control binding), % at 10 µM; 1,700 compounds, 4% hits; in the data active = response below about 74% or above about 130%; inactive = in between;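 note: Galphao activated as the GDP aluminium fluoride complex binding bead-coupled RGS16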
RGS4-Gao confirm: RGS4-Galphao interaction regulation, single point confirmation; shares compounds with RGS16-Gao; RGS4-Galphao binding, multiplexed bead flow cytometry; actives lie on both sides; binding response (% of control), % at 10 µM; 1,700 compounds, 4% hits; AID 1840; in the data active = binding response below about 74% or above about 130%; inactive = in between
RGS19-Gao single: RGS19-Galphao interaction regulation, single point confirmation; shares compounds with RGS16-Gao; bead-based flow cytometry RGS19-Galphao binding; actives lie on both sides; response (percent of control binding), % at 10 µM; 1,700 compounds, 5% hits; in the data active = response below about 50% or above about 160%; inactive = in between
Target sequence (P09471 whole entry, looked up): as above
Target sequence (P49795 whole entry, looked up): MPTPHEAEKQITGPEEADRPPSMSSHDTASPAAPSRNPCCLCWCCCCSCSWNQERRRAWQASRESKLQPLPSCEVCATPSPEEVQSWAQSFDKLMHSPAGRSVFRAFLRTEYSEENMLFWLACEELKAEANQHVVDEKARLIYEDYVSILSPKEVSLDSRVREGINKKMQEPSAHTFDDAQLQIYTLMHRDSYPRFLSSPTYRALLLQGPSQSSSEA
Numbers stand for hits; [ ] = remark or other dose. Most compounds without a hit are left out; they make up all but 1.2% or so of the library. Unless noted, the rule behind the calls is not given here.

What do the screens show for `COc1ccc(-n2c3c(cc(C(=O)NNc4ccccc4C)c2=O)C(=O)CC(C)(C)C3)cc1`?
RGS8-Gao: inactive; RGS4-Gao reg: inactive; GSH bead fluor: inactive; Avidin fluor: inactive; RGS7-Gao reg: inactive; RGS16-Gao: inactive

What do the screens show for `COc1ccc2ccccc2c1CNC(=O)CC1C(=O)NCCN1CC(C)(C)C` (configuration not stated)?
RGS8-Gao: inactive; RGS4-Gao reg: inactive; Avidin fluor: inactive; RGS7-Gao reg: inconclusive; RGS16-Gao: inactive

Results for CCn1ncc(NC(=S)NCCc2ccc(OC)c(OC)c2)c1C(N)=O ?
RGS8-Gao: inactive; RGS4-Gao reg: inactive; GSH bead fluor: inactive; Avidin fluor: inactive; RGS7-Gao reg: inactive; RGS16-Gao: inactive

How did O/N=C/c1ccc(OCc2ccccc2)c(Cl)c1 do in these assays?
RGS8-Gao: inactive; RGS4-Gao reg: inactive; GSH bead fluor: inactive; Avidin fluor: inactive; RGS7-Gao reg: inactive; RGS16-Gao: inactive

Results for CC(C)OC(=O)C1C(=O)CC(C)(O)C(C(=O)OC(C)C)C1c1ccccc1 (configuration not stated) ?
RGS8-Gao: 5.7; RGS4-Gao reg: 2.3; GSH bead fluor: inactive; Avidin fluor: inactive; RGS7-Gao reg: 1.8; RGS16-Gao: -3.2; Biotin-avidin: inactive; RGS8-Gao single: inactive; RGS7-Gao single: inactive; RGS16-Gao conf: inactive; RGS4-Gao confirm: inactive; RGS19-Gao single: inactive

Results for CC(C)c1onc(C(=O)N(C)Cc2ccccc2)c1[N+](=O)[O-] ?
RGS8-Gao: inactive; RGS4-Gao reg: inactive; GSH bead fluor: inactive; Avidin fluor: inactive; RGS7-Gao reg: inactive; RGS16-Gao: 24; RGS4-Gao HTS: 89; Biotin-avidin: inactive; RGS8-Gao single: inactive; RGS7-Gao single: inactive; RGS16-Gao conf: inactive; RGS4-Gao confirm: inactive; RGS19-Gao single: inactive

How did Cc1ccc(OCC(=O)N/N=C/C=C/c2ccco2)cc1C do in these assays?
RGS8-Gao: 59.8; RGS4-Gao reg: inactive; GSH bead fluor: inactive; Avidin fluor: inactive; RGS7-Gao reg: inactive; RGS16-Gao: 3.6; RGS4-Gao HTS: 67.3; Biotin-avidin: inactive; RGS8-Gao single: inactive; RGS7-Gao single: inactive; RGS16-Gao conf: inactive; RGS4-Gao confirm: inactive; RGS19-Gao single: inactive

Results for Cc1cc(NC(=O)CCCOc2ccc(Cl)cc2Cl)no1 ?
RGS8-Gao: 167[activator]; RGS4-Gao reg: inactive; GSH bead fluor: inactive; Avidin fluor: inactive; RGS7-Gao reg: inactive; RGS16-Gao: inactive; RGS4-Gao HTS: 142

Results for Cc1nnc(NC(=O)CSc2nnc(C)n2Cc2ccccc2)s1 ?
RGS8-Gao: inactive; RGS4-Gao reg: inactive; GSH bead fluor: inactive; Avidin fluor: inactive; RGS7-Gao reg: inactive; RGS16-Gao: inactive

What do the screens show for `CCOC(=O)N1CCN(C(=O)CN(Cc2ccc(Cl)cc2)S(=O)(=O)c2ccc(C)cc2)CC1`?
RGS8-Gao: inactive; RGS4-Gao reg: inactive; GSH bead fluor: inactive; RGS7-Gao reg: inactive; Biotin-avidin: inactive; RGS8-Gao single: inactive; RGS7-Gao single: inactive; RGS16-Gao conf: inactive; RGS4-Gao confirm: inactive; RGS19-Gao single: inactive

How did Cc1cc(C)c(C#N)c(SCCS(=O)(=O)c2ccc(C(C)(C)C)cc2)n1 do in these assays?
GSH bead fluor: inactive; Biotin-avidin: inactive; RGS8-Gao single: inactive; RGS7-Gao single: inactive; RGS16-Gao conf: inactive; RGS4-Gao confirm: inactive; RGS19-Gao single: inactive

What do the screens show for `Cc1ccc(NS(=O)(=O)c2ccc(C)c(C(=O)N3CCN(C)CC3)c2)cc1`?
RGS8-Gao: inactive; RGS4-Gao reg: inactive; GSH bead fluor: inactive; Avidin fluor: inactive; RGS7-Gao reg: inactive; RGS16-Gao: -37; RGS4-Gao HTS: 69; Biotin-avidin: inactive; RGS8-Gao single: inactive; RGS7-Gao single: inactive; RGS16-Gao conf: inactive; RGS4-Gao confirm: inactive; RGS19-Gao single: inactive

How did COc1ccc(Cn2c(=O)n(Cc3ccco3)c(=N)c3c4c(sc32)COC(C)(C)C4)cc1 do in these assays?
RGS8-Gao: inactive; RGS4-Gao reg: inactive; GSH bead fluor: inactive; Avidin fluor: 125; RGS7-Gao reg: 175[activator]; RGS16-Gao: inactive; RGS4-Gao HTS: 115; Biotin-avidin: inactive; RGS8-Gao single: inactive; RGS7-Gao single: inactive; RGS16-Gao conf: inactive; RGS4-Gao confirm: inactive; RGS19-Gao single: inactive

Results for O=C(Cc1n[nH]c(=O)c2ccccc12)OCC(=O)c1ccc2c(c1)OCCO2 ?
RGS8-Gao: inactive; RGS4-Gao reg: inactive; GSH bead fluor: inactive; Avidin fluor: inactive; RGS7-Gao reg: inactive; RGS16-Gao: inactive

Results for O=C(O)c1cc(S(=O)(=O)N2CCOCC2)ccc1N1CCOCC1 ?
RGS8-Gao: inactive; RGS4-Gao reg: inactive; GSH bead fluor: inactive; Avidin fluor: inactive; RGS7-Gao reg: inactive; RGS16-Gao: inactive

What do the screens show for `C=CCNC(=O)c1ccccc1NC(=O)C1COc2ccccc2O1` (configuration not stated)?
RGS8-Gao: inactive; RGS4-Gao reg: inactive; GSH bead fluor: inactive; RGS7-Gao reg: inactive; RGS16-Gao: inactive

How did CCn1c2ccccc2c2cc(NC(=O)CSc3nnnn3-c3ccccc3)ccc21 do in these assays?
GSH bead fluor: inactive; Biotin-avidin: inactive; RGS8-Gao single: inactive; RGS7-Gao single: inactive; RGS16-Gao conf: inactive; RGS4-Gao confirm: inactive; RGS19-Gao single: inactive
